Laboratory results reported in PubChem BioAssay.
Results filed as inconclusive are left out. Active and inactive are the calls of the source.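 The calls were made as follows, unless noted: active = percent response above a set limit, the screen-wide mean plus 3 SD (cut at about 130% in these data); inactive = the rest.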 Peptide text beside a SMILES is read from it. * marks the point of attachment. Boc = CC(C)(C)OC(=O)*

Legend:
[1] = rapamycin-like changes in RPL19A-GFP expression – cell-based, S. cerevisiae, multiplex flow cytometry, primary screen (AID 1862; in the data active = percent of DMSO control GFP below about 86%;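 also: lower values mimic rapamycin by blocking the RPL19A rise seen in DMSO cells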); details: S. cerevisiae RPL19A-GFP strain, flow cytometry fluorescence, 3 h; at 10 µM; stronger effect = lower value
[2] = TOR pathway GLN3 branch reporter MEP2-GFP changes – S. cerevisiae, multiplex flow cytometry, primary screen (AID 1867;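 active = GFP response, as percent of the DMSO control, above the screen-wide mean plus 3 SD, about 139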;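 also: median GFP channel fluorescence of barcode-gated MEP2-GFP cells measured by flow cytometry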); details: S. cerevisiae MEP2-GFP strain, 3 h, at 10 µM, stronger effect = higher value, 100% means same as DMSO wells
[3] = TOR pathway RTG branch CIT2 reporter changes – S. cerevisiae, GFP fusion, multiplex flow cytometry, primary screen (AID 1870);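 also: barcoded CIT2-GFP strain pooled with four other GFP strains with rapamycin as positive control; median GFP fluorescence per well over plate mean of DMSO wells so 100% = DMSO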; details: S. cerevisiae CIT2-GFP expression, 3 h, at 10 µM, stronger effect = higher value
[4] = TOR pathway LAP4-GFP level changes – S. cerevisiae, multiplex flow cytometry, primary screen (AID 1873;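 active = GFP signal, as percent of the solvent control, above the screen mean plus 3 SD, about 149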); details: S. cerevisiae LAP4-GFP expression, 3 h, at 10 µM, stronger effect = higher value
[5] = yeast AGP1-GFP level changes, GLN3 branch – cell-based, multiplex flow cytometry, S. cerevisiae, primary screen (AID 1887;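 active = GFP signal above the screen-wide mean plus 3 SD, that is over about 124.5% of the solvent control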;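 also: AGP1-GFP fusion strain of S. cerevisiae within a five-strain barcoded multiplex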); details: 3 h, at 10 µM, stronger effect = higher value
[6] = reduced mouse 2C T cell binding to pMHC/ICAM-1 vesicles – MLPCN validation set, flow cytometry, LFA-1/ICAM-1 modulator project, pilot screen (AID 2523;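 active = response below a set limit, under 55% cells CD8-positive and vesicle-bound, and CD8 cells' 90th-percentile brightness under 279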;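 as to vesicle binding response: mean PE anti-B7-1 fluorescence of CD8+ cells relative to row control; 100% = QL9-loaded vesicles with DMSO vehicle in the same plate row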); details: 2C mouse CD8+ T cells, at 7 µM, stronger effect = lower value; double positive events: measured here: CD8+/vesicle+ event percentage
[7] = molecular target: Integrin beta-1 (Homo sapiens) + Integrin alpha-4 (Homo sapiens) (UniProt P13612+P05556); assay: alpha4beta1 integrin LIBS antibody binding reduction – U937 cells, HUTS-21 mAb, flow cytometry, validation set, VLA-4 allosteric modulator project, pilot screen (AID 2674;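 active = inhibition above 50%, about 3 SD of the validation set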;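 also: antibody binding induced by the VLA-4 ligand LDV present at three times its Kd; 0% = LDV ligand with antibody and no compound and 100% = antibody without LDV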); details: HUTS-21 LIBS mAb binding, at 6.7 µM, stronger effect = higher value, binding induced by LDV ligand
Integrin beta-1 (Homo sapiens) + Integrin alpha-4 (Homo sapiens), sequence (P05556 whole entry, looked up): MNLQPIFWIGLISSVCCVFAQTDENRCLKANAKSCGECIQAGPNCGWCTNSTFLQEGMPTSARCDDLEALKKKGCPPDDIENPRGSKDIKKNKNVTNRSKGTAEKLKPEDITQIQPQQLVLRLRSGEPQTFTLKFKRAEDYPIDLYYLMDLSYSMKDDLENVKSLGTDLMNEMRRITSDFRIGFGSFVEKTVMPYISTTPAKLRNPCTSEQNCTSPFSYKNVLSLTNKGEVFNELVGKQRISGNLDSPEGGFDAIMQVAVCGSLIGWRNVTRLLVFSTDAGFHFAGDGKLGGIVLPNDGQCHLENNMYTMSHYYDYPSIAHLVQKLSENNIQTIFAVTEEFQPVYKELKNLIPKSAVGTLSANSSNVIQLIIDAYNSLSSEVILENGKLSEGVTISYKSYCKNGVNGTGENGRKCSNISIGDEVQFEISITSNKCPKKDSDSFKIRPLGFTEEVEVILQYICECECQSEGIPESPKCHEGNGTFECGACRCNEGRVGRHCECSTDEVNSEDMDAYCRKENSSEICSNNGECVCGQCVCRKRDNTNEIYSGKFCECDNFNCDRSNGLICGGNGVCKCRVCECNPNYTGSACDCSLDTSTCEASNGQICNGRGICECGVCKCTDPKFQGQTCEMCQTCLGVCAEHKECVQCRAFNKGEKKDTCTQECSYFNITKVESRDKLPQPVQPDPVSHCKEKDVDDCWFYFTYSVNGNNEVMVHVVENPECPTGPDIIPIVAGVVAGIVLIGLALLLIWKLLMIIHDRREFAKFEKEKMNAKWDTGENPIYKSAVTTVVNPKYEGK
Integrin beta-1 (Homo sapiens) + Integrin alpha-4 (Homo sapiens), sequence (P13612 whole entry, looked up): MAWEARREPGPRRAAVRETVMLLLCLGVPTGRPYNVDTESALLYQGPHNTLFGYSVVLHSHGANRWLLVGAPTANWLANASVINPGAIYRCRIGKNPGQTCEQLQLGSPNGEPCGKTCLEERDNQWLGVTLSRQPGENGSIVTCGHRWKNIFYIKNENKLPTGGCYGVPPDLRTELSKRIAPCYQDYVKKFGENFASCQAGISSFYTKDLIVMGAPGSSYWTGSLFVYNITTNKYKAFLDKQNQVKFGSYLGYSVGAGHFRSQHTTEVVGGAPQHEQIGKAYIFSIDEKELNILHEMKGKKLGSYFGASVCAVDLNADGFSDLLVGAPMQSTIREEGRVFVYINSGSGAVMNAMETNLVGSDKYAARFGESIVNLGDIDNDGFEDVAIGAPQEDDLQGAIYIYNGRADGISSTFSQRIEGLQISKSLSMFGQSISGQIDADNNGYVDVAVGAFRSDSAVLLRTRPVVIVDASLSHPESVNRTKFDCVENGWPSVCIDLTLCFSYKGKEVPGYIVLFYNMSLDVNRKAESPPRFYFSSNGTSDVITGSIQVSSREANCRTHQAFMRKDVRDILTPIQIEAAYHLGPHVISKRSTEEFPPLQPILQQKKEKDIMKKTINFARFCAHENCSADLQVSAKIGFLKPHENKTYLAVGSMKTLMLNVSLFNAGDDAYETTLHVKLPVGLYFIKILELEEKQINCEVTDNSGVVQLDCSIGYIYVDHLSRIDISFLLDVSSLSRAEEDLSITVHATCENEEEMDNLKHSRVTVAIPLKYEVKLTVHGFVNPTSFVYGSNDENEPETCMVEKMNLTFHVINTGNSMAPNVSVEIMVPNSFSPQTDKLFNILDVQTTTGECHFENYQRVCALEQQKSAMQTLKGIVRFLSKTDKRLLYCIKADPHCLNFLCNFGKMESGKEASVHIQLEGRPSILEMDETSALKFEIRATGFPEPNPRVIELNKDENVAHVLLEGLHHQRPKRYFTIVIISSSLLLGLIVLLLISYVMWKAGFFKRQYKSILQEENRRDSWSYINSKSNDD

[8] = calorie-restriction mimetic ROS inhibitors, yeast – validation compound set, pilot screen (AID 2706;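 active = superoxide response below 65% of plate, a cut near 3 SD across the whole screen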;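 also: yeast exposed to compound for one week at 30 degrees C before staining; 100% = mean of all compound wells on the same plate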); details: S. cerevisiae aging, superoxide DHE fluorescence; at 10 µM, stronger effect = lower value
[9] = molecular target: Beta-adrenergic receptor kinase 1 (Homo sapiens) (UniProt P25098); assay: GRK2 binders displacing RNA aptamer, biochemical, validation, human GRK2, bead flow cytometry (AID 488806;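 active = aptamer binding inhibition above 30%, about 3 SD of noise from non-fluorescent compounds; inactive = inhibition at or below 30%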); details: bead-bound GRK2, FAM-aptamer displacement, at 10 µM, stronger effect = higher value
Beta-adrenergic receptor kinase 1 (Homo sapiens), sequence (P25098 whole entry, looked up): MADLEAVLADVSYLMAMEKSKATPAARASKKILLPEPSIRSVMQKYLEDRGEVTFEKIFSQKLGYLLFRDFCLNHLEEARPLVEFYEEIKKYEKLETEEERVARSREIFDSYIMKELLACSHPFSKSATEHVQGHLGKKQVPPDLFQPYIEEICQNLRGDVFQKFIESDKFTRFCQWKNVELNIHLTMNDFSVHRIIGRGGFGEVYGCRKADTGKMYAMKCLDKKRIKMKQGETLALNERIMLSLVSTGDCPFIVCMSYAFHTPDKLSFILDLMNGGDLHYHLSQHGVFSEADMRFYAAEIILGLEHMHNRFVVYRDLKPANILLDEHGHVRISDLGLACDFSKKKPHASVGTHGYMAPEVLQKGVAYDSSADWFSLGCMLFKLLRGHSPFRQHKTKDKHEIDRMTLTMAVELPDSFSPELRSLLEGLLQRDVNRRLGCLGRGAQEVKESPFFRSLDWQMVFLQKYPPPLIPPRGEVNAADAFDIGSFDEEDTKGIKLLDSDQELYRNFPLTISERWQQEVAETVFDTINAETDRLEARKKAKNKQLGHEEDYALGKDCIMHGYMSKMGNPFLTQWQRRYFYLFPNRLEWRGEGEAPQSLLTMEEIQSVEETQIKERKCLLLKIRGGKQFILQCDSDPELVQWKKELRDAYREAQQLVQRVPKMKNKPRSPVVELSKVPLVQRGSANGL

[10] = molecular target: Beta-2 adrenergic receptor (Homo sapiens) (UniProt P07550); assay: agonist-induced loss of surface beta2AR – cell-based, FAP fluorogen, flow cytometry, validation set, pilot screen (AID 504459;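 active = percent response above 42, roughly 3 SD of non-fluorescent test compounds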;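 also: agonist-driven loss of surface beta2AR via internalization measured by FAP dye flow cytometry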); details: Am2.2-beta2AR cells, at 10 µM, stronger effect = higher value
Beta-2 adrenergic receptor (Homo sapiens), sequence (P07550 whole entry, looked up): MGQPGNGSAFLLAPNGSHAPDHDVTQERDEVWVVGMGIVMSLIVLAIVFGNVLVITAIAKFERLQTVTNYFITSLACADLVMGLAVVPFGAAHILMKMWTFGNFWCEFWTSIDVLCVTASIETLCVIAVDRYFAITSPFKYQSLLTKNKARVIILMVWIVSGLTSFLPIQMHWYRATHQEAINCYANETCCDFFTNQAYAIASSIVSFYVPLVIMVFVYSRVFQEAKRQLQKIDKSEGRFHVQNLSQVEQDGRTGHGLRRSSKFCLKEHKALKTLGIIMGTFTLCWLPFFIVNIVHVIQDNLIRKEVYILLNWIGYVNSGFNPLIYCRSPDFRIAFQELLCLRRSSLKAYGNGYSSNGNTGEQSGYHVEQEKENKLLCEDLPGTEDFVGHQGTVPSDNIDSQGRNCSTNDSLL

[11] = cytosolic pH regulators acting via V-ATPase – S. cerevisiae, pHLuorin, HTS validation (AID 504600; in the data active = response above about 15%;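 also: plate controls were DMSO for no effect and reference compound for full effect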); details: V-ATPase proton transport, at 10 µM, stronger effect = higher value
[12] = test system: anti-desmoglein-3 scFv antibody binding to human DSG3; assay: blockers of pathogenic pemphigus antibody–desmoglein-3 binding – biochemical, validation compound set, bead-based, flow cytometry, pilot screen (AID 588368;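 active = binding below the plate cutoff, the plate median minus 3 SD, with a reading above zero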;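 also: signal is the median channel fluorescence of bead-bound GFP antibody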); details: Protein G beads, DSG3-Fc, scFv-GFP binding, at 10 µM, stronger effect = lower value
[13] = Nile Red efflux blockade in pump-expressing yeast – validation compound set, multiplex, phenotypic, pilot screen (AID 588506;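 active = efflux inhibition above 0.42, the validation set average plus 4 SD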;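 also: Nile Red retained in cells so higher fluorescence means more efflux inhibition; 0 = negative control wells and 1 = enniatin B 25 µM full block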); details: S. cerevisiae pump-expressing triplex, Nile Red efflux flow cytometry; at 10 µM; stronger effect = higher value; the pumps come from Candida albicans
[14] = molecular target: ATP-binding cassette sub-family B member 6 (Homo sapiens) (UniProt Q9NP58); assay: blockers of ABCB6-driven porphyrin uptake – K562-ABCB6 cells, flow cytometry, validation set, pilot screen (AID 588550;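 active = inhibition above the screen-wide mean plus 3 SD, about 51%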;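 also: 0% = DMSO wells and 100% = benzethonium chloride 70 µM positive control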); details: K562-ABCB6 porphyrin accumulation, 1 h, at 10 µM, stronger effect = higher value
ATP-binding cassette sub-family B member 6 (Homo sapiens), sequence (Q9NP58 whole entry, looked up): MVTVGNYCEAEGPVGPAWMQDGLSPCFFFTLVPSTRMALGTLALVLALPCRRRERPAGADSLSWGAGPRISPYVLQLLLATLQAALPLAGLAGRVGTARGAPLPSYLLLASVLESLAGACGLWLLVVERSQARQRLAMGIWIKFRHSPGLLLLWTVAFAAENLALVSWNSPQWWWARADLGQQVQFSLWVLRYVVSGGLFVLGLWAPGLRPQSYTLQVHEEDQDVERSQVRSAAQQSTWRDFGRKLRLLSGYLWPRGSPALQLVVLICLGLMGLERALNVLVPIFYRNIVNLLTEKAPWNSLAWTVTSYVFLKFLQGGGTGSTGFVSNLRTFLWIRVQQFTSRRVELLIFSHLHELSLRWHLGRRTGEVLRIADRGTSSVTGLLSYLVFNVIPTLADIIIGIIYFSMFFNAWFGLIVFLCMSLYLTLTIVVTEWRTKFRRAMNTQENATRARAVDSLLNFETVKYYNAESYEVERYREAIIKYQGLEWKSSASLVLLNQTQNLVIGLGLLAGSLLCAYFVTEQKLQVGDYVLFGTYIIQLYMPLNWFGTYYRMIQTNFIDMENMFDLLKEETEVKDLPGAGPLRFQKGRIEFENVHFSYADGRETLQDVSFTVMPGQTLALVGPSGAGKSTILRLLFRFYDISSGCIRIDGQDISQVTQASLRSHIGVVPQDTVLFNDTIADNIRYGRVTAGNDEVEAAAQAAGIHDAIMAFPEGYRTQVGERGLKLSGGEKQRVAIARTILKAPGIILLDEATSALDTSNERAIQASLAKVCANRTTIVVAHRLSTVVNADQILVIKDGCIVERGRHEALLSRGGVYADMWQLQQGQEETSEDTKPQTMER

[15] = AML differentiation inducers, ER-HoxA9 marrow cells – cell-based, GFP/MAC1 double positive, flow cytometry, validation set, primary screen (AID 588685;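 active = differentiation response of at least 50%, scaled between solvent and reference control, from cells with both markers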;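 also: compound exposure lasts four days before antibody staining and flow analysis; 0% = DMSO wells and 100% = 5 µM fulvestrant positive control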); details: stronger effect = higher value, normalized: vehicle 0, fulvestrant 100
[16] = molecular target: AP-2 complex subunit beta (Homo sapiens) (UniProt P63010); assay: beta-arrestin/AP2 interaction blockers – biochemical, validation set, GST-AP2 beads, flow cytometry, pilot screen (AID 504541;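 active = inhibition above 54%, about 3 SD of non-fluorescent compounds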;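 also: AP2 carries R879A mutation and is captured from E. coli lysate; bead-bound FITC arrestin peptide fluorescence measuring arrestin peptide binding to AP2; 0% = DMSO wells and 100% = excess unlabeled arrestin peptide control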); details: FITC arrestin peptide, at 10 µM, stronger effect = higher value, AP2 beta2 appendage fragment, R879A mutant
AP-2 complex subunit beta (Homo sapiens), sequence (P63010 whole entry, looked up, the tested form may be a part, one chain of several): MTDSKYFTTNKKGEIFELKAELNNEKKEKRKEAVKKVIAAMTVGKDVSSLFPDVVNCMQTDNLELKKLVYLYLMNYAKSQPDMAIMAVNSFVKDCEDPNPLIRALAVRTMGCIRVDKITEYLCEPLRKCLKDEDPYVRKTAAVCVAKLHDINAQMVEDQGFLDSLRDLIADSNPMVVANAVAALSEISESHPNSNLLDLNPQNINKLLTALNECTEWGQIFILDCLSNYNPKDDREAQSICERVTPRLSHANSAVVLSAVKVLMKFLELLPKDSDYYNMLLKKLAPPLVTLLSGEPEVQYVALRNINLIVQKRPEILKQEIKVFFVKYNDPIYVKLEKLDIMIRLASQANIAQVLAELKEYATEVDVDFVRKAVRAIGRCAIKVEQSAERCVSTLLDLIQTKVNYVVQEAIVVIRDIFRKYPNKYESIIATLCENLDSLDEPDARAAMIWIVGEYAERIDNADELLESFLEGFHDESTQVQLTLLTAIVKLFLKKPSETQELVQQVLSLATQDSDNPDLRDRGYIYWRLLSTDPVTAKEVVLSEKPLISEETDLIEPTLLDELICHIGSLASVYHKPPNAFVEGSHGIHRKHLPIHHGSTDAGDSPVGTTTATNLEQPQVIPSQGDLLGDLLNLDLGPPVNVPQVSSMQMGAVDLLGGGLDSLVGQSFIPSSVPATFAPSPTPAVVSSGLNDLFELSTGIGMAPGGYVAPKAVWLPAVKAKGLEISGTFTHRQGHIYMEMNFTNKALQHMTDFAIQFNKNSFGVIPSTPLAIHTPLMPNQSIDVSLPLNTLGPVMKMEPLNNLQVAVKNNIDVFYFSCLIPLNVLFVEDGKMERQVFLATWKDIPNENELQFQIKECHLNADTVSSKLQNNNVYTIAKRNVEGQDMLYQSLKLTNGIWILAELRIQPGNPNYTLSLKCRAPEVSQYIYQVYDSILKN

Row | Structure (SMILES) | percent of DMSO control GFP [1] | GFP response vs DMSO [2] | percent response of DMSO control [3] | GFP response vs DMSO [4] | GFP response, % of DMSO [5] | double positive events [6] | vesicle binding response [6] | inhibition [7] | superoxide response (% of plate) [8] | aptamer binding inhibition [9] | response [10] | response [11] | binding (% of control) [12] | efflux inhibition (fraction of control) [13] | inhibition [14] | differentiation response [15] | inhibition [16]
1 | Nc1nc2ccc(OC(F)(F)F)cc2s1 | 100% (inactive) | 99.9% (inactive) | 99.3% (inactive) | 102% (inactive) | 95.1% (inactive) | 57.4% | 21.6% (inactive) | -0.31% (inactive) | 94.9% (inactive) | 4% (inactive) | 9.24% (inactive) | 1.08% (inactive) | 97.2% (inactive) | -0.41 (inactive) | 3% (inactive) | 2.69% (inactive) | –
2 | COc1ccc(C(=O)/C=C/c2ccc(OC(=O)c3cc(OC)c(OC)c(OC)c3)cc2)cc1 | 100% (inactive) | 102% (inactive) | 87.3% (inactive) | 114% (inactive) | 105% (inactive) | 60.7% | 179% (inactive) | -7.93% (inactive) | 96.7% (inactive) | -2% (inactive) | -6.42% (inactive) | -3.29% (inactive) | 97.4% (inactive) | 0.42 (inactive) | 0% (inactive) | 20.6% (inactive) | –
3 | Cn1cc(CN2CCCC(CO)(Cc3cccc(Cl)c3)C2)cn1 (configuration not stated) | 98% (inactive) | 102% (inactive) | 98.2% (inactive) | 97.2% (inactive) | 99.5% (inactive) | 59.5% | 57.6% (inactive) | 9.71% (inactive) | 92.7% (inactive) | 0% (inactive) | 30.5% (inactive) | -0.03% (inactive) | 102% (inactive) | -0.66 (inactive) | 2% (inactive) | -1.88% (inactive) | –
4 | C/C(=N/N1CCN(Cc2cccc3ccccc23)CC1)c1cccnc1 | 101% (inactive) | 102% (inactive) | 98.8% (inactive) | 99.4% (inactive) | 96.6% (inactive) | 58.2% | 182% (inactive) | -1.17% (inactive) | 102% (inactive) | 1% (inactive) | – | -3.49% (inactive) | 100% (inactive) | 0.25 (inactive) | 5% (inactive) | 9.49% (inactive) | 6.25% (inactive)
5 | CC(=O)OCC(=O)[C@H]1CC[C@H]2[C@@H]3CC=C4C[C@@H](O)CC[C@]4(C)[C@H]3CC[C@]12C | 106% (inactive) | 95.9% (inactive) | 114% (inactive) | 115% (inactive) | 89.4% (inactive) | 59.7% | 174% (inactive) | 4.42% (inactive) | 99% (inactive) | 0% (inactive) | – | 0.3% (inactive) | 101% (inactive) | 0.29 (inactive) | 6% (inactive) | -27.6% (inactive) | -2.87% (inactive)
6 | O=[N+]([O-])c1cc(/C=N/n2cnnc2)ccc1N1CCCC1 | 100% (inactive) | 99.9% (inactive) | 97.9% (inactive) | 95.4% (inactive) | 101% (inactive) | 60.8% | 182% (inactive) | 10.9% (inactive) | 105% (inactive) | 6% (inactive) | – | -0.97% (inactive) | 96.4% (inactive) | -0.43 (inactive) | 3% (inactive) | -8.27% (inactive) | 5.45% (inactive)
7 | CC(=O)OCC(=O)[C@@]12OC(C)(C)O[C@@H]1C[C@H]1[C@@H]3C[C@H](F)C4=CC(=O)C=C[C@]4(C)[C@@]3(F)[C@@H](O)C[C@@]12C | 104% (inactive) | 107% (inactive) | 106% (inactive) | 100% (inactive) | 105% (inactive) | 64.6% | 212% (inactive) | 3.49% (inactive) | 94.7% (inactive) | 0% (inactive) | – | 1.38% (inactive) | 91.8% (inactive) | 0.03 (inactive) | 8% (inactive) | 19.2% (inactive) | 2.71% (inactive)
8 | COc1ccc(C2(CCN=Cc3ccc(N(C)C)cc3)CCOC(C)(C)C2)cc1 (configuration not stated) | 104% (inactive) | 102% (inactive) | 99.8% (inactive) | 95.4% (inactive) | 95.2% (inactive) | 58.8% | 222% (inactive) | -3.97% (inactive) | 98.3% (inactive) | 0% (inactive) | – | -4.5% (inactive) | 128% (inactive) | -0.24 (inactive) | 12% (inactive) | 7.87% (inactive) | -3.62% (inactive)
9 | O=C1OCCN1/N=C/c1ccc([N+](=O)[O-])o1 | 103% (inactive) | 103% (inactive) | 109% (inactive) | 111% (inactive) | 102% (inactive) | 48.6% | 157% (inactive) | 3.49% (inactive) | 124% (inactive) | -2% (inactive) | – | 8.6% (inactive) | 104% (inactive) | 0.06 (inactive) | 4% (inactive) | -16.4% (inactive) | 3.09% (inactive)
10 | CC(C)(C)OC(=O)N1CCCC1C(=O)NC(Cc1ccccc1)C(=O)O (stereo not drawn) (Boc-Pro-Phe-OH; configuration not given here) | 101% (inactive) | 98.9% (inactive) | 104% (inactive) | 104% (inactive) | 102% (inactive) | 61.4% | 186% (inactive) | 13.8% (inactive) | 92.5% (inactive) | -1% (inactive) | – | 4.48% (inactive) | 101% (inactive) | 0.22 (inactive) | 10% (inactive) | 7.87% (inactive) | 9.73% (inactive)
11 | COc1cccc(CN2CCN(C(=O)c3ccc(-c4ccccc4)cc3)CC2)c1 | 99.1% (inactive) | 103% (inactive) | 103% (inactive) | 113% (inactive) | 98.8% (inactive) | 52.5% | 189% (inactive) | -6.77% (inactive) | 87.9% (inactive) | 2% (inactive) | – | 5.01% (inactive) | 99.5% (inactive) | 0.22 (inactive) | 7% (inactive) | 4.64% (inactive) | -7.96% (inactive)
12 | CC(=O)O[C@H]1C(=O)[C@@]2(C)[C@H]([C@H](OC(=O)c3ccccc3)[C@]3(O)C[C@H](OC(=O)[C@H](O)C(NC(=O)c4ccccc4)c4ccccc4)C(C)=C1C3(C)C)[C@]1(OC(C)=O)CO[C@@H]1C[C@@H]2O (some centres not stated) | 106% (inactive) | 99.9% (inactive) | 103% (inactive) | 90.3% (inactive) | 97.3% (inactive) | 55.6% | 162% (inactive) | 5.36% (inactive) | 99% (inactive) | 3% (inactive) | – | -2.34% (inactive) | 94.6% (inactive) | 0.63 (active) | 7% (inactive) | 9.49% (inactive) | 2.22% (inactive)
13 | C[C@]12CC[C@H]3C(=CCc4cc(O)ccc43)[C@@H]1CCC2=O | 101% (inactive) | 94.8% (inactive) | 90% (inactive) | 110% (inactive) | 92.1% (inactive) | 59.4% | 172% (inactive) | 7.22% (inactive) | 102% (inactive) | 7% (inactive) | – | -1.47% (inactive) | 103% (inactive) | 0.25 (inactive) | 4% (inactive) | 1.41% (inactive) | 2.28% (inactive)
14 | CC1(C)c2ccccc2N2CC(=O)N(CC(N)=O)C21C (configuration not stated) | 103% (inactive) | 99.9% (inactive) | 103% (inactive) | 109% (inactive) | 105% (inactive) | 61.8% | 243% (inactive) | -5.84% (inactive) | 108% (inactive) | 3% (inactive) | – | 3.96% (inactive) | 97.8% (inactive) | -0.35 (inactive) | 11% (inactive) | -21.2% (inactive) | -1.94% (inactive)
15 | CC(C)(C)[C@]1(O)CCN2C[C@H]3c4ccccc4CCc4cccc(c43)[C@@H]2C1 | 106% (inactive) | 97.9% (inactive) | 112% (inactive) | 102% (inactive) | 107% (inactive) | 35.9% | 134% (inactive) | -20.8% (inactive) | 95.1% (inactive) | -4% (inactive) | – | 1.63% (inactive) | 106% (inactive) | -0.2 (inactive) | 6% (inactive) | 20.8% (inactive) | -19.5% (inactive)
16 | COc1ccc(CC(=O)c2c(O)cc(O)cc2O)cc1OC | 103% (inactive) | 110% (inactive) | 98.8% (inactive) | 101% (inactive) | 97.5% (inactive) | 58.4% | 171% (inactive) | 1.62% (inactive) | 102% (inactive) | 1% (inactive) | – | -6.13% (inactive) | 100% (inactive) | 0.18 (inactive) | 3% (inactive) | 27.2% (inactive) | 49.5% (inactive)
17 | CC(=O)NC1C(OCCOc2ccc(Cl)cc2Cl)OC(COC(C)=O)C(OC(C)=O)C1OC(C)=O (configuration not stated) | 103% (inactive) | 102% (inactive) | 108% (inactive) | 91.3% (inactive) | 94.5% (inactive) | 55.1% | 168% (inactive) | 16.6% (inactive) | 108% (inactive) | 3% (inactive) | – | -6.83% (inactive) | 101% (inactive) | -0.2 (inactive) | 9% (inactive) | 20.8% (inactive) | 8.3% (inactive)
